# High-throughput results: PubChem, National Center for Advancing Translational Sciences (NCATS)
# HT1080 IDH1KD tx: qHTS for induction of synthetic lethality in tumor cells producing 2HG: qHTS for the HT-1080-IDH1KD cell line | HT-1080 IDH1 knockdown viability, ATP luminescence, 48 h | Potency, µM (highest dose often 46.1 µM), for inactives: top-dose activity, negative = toxicity, actives largely listed as cytotoxic | hit rate 2% among 360,000;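 further: potency means the concentration at half of the fitted maximal effect; 0% = DMSO wells and -100% = cell-free medium wells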
#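 Knockdown cells (IDH1KD HT-1080) received compounds 2 h after plating at 750 cells/well and were kept 48 h at 37 °C in 5% FBS RPMI. A CellTiter-Glo luminescence read gave % activity for curve fitting.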
# HT1080-NT tox: qHTS for induction of synthetic lethality in tumor cells producing 2HG: qHTS for the HT-1080-NT fibrosarcoma cell line; HT-1080-NT fibrosarcoma viability, CellTiter-Glo ATP luminescence, 48 h; Potency, µM (doses to about 46.1 µM), without a hit: at the highest dose activity, negative = less viability, hits mostly cytotoxic; AID 686970, 2013; hit rate 1.6% among 360,000;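 further: NT is the 2HG producing partner of a matched IDH1 knockdown line; potency means the concentration at half of the fitted maximal effect; 0% = DMSO-treated cells and -100% = media-only wells without cells; nearly all actives have a fitted effect of over 55% in size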
#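 Compounds were tested in concentration-response format on HT-1080-NT cells for 48 hours at 37 degrees C. Cell viability came from CellTiter-Glo luminescence; curves were classified by r2, response magnitude and activity.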
# DT40 TDP1 CPT: qHTS for Inhibitors of human tyrosyl-DNA phosphodiesterase 1 (TDP1): qHTS in cells in presence of CPT; chicken DT40 Tdp1-/-;hTDP1 cells + 20 nM CPT, ATP luminescence, 48 h; hit rate 12% among 420,000; Potency, µM (titrated, usually from 46.2 µM), without a hit: at the highest dose activity change, negative = growth inhibition, hits mostly inhibitors; further: potency means the concentration at half of the fitted maximal effect; nearly all actives have a fitted effect of over 55% in size
#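 Cell growth measured by CellTiter-Glo luminescence after a minimum 48 h, 37 C compound exposure with 20 nM CPT in Tdp1-knockout DT40 cells stably expressing hTDP1, seeded 400/well; qHTS titration format.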
# DT40 TDP1 no CPT: qHTS for Inhibitors of human tyrosyl-DNA phosphodiesterase 1 (TDP1): qHTS in cells in absence of CPT; DT40 Tdp1-/- hTDP1 cells, no CPT, ATP luminescence, 48 h; hit rate 15% among 420,000; Potency, µM (doses to about 46.2 µM), for the others: at the top dose activity change, negative = growth inhibition, most hits filed as inhibitors; further: potency means the concentration at half of the fitted maximal effect; nearly all actives have a fitted effect of over 55% in size
#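 Growth of hTDP1-complemented DT40 Tdp1-knockout cells is measured by ATP luminescence after at least 48 hr compound exposure at 37 °C, with DMSO substituting for the 20 nM CPT used in the parallel screen.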
# IL1B secr inh: qHTS for Inhibitors of Inflammasome Signaling: IL-1-beta AlphaLISA Primary Screen; hit rate 4.7% among 360,000; THP-1 LPS/ATP IL-1B secretion, AlphaLISA, 16 h; active compounds read low; activity change, % at 57.5 µM; in the data active means activity change below about -50%; inconclusive means mostly about -30% to -49%
#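 Secreted IL-1B measured by AlphaLISA bead assay after 16 h compound exposure of THP-1 cells; compounds (final up to 57.5 uM) added 1 h before LPS (250 ng/mL) and ATP (1.25 mM) stimulation; lower signal means less secretion.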
# Numbers without * were called inactive; ? = inconclusive; . = not tested or not shown; ! = not active in a repeat; [ ] = another dose, or the depositor's remark. Only some compounds are listed: those with a hit (about 19% of all), similar ones and a draw of the others. Unless noted, the call rests on the fitted dose curve; in most records, active means well fitted curve in the direction sought with a large enough effect; inconclusive means small, poorly fitted or top-dose-only effect, or another doubt; inactive means no such curve, though single readings can be large; an effect the other way counts as inactive or inconclusive. Unless noted, on the % scale 0 is the no-effect control and ±100 the full control effect.
SMILES,HT1080 IDH1KD tx,HT1080-NT tox,DT40 TDP1 CPT,DT40 TDP1 no CPT,IL1B secr inh
O=C1c2ccccc2-c2cccc3cccc1c23,0.6%,16.8%,20.6µM*!,18.4µM*!,-17.0
Clc1ccc(C(Cn2ccnc2)OCc2csc3c(Cl)cccc23)c(Cl)c1 (centres undefined),20.6µM*,?,23.1µM*,13µM*,-77.8*
COC(=O)C1=C(c2ccccc2OCc2ccccc2)C[C@@H]2CC[C@H]1N2C(=O)NCc1ccc(C(F)(F)F)cc1,-28.1%,-13.4%,?,?,?
C[C@H]1[C@H](OC(=O)CCC(=O)NCc2ccc(C(=O)O)cc2)O[C@@H]2O[C@@]3(C)CC[C@H]4[C@H](C)CC[C@@H]1C24OO3,8.2µM*,?,0.259µM*,0.0259µM*,-8.0
CCOC(=O)C1(CCc2ccccc2)CCN(Cc2ccc(NC(C)=O)cc2)CC1,-3.7%,-1.6%,?,?,-6.5
COc1ccc(Nc2cc(C)c3cc(NC(=O)c4ccccc4Cl)ccc3n2)cc1,.,.,20.6µM*,9.2µM*,.
C=CC(=O)NCNC(=O)C=C,14.1%,-8.7%,-3.1%,-1.3%,-10.2
CC1CN1P(=S)(c1ccccc1)N1CC1C (centres undefined),0.2%,0.0%,-28.7%,-9.1%,9.1
Cc1ccc(Cl)c(O)c1,.,.,-13.0%,-4.2%,.
Cc1nc2ccccc2c(=O)n1-c1ccncc1,2.6%,2.0%,5.1%,3.2%,11.9
COC(=O)C1=C(c2ccc3ccccc3c2)C[C@@H]2CC[C@H]1N2C(=O)NC(C)C,4.9%,0.0%,?,18.4µM*,-1.2
CCOc1ccc(-c2c(C)n(-c3ccc(OCC)cc3)c3[n+]2CCCCC3)cc1,?,14.6µM*,0.206µM*,0.164µM*,-92.3*
O=C(NCc1ccccc1)c1cccn(Cc2ccccc2)c1=O,0.0%,-1.7%,?,?,13.7
Cc1ccc(N2CCN(C(=O)C3CCC(CNS(=O)(=O)c4ccc(Br)s4)CC3)CC2C)cc1 (centres undefined),.,.,7.31µM*,4.61µM*,.
Cc1cc(C=C2C(=O)NC(=O)NC2=O)c(C)n1-c1ccc2c(c1)OCO2,-18.0%,-6.8%,-17.7%,-3.2%,0.1
CC1C(OC(=O)CCC(=O)NC(C)(C)CO)O[C@H]2OC3(C)CC[C@H]4[C@H](C)CCC1C24OO3 (some centres undefined),10.3µM*,?,0.82µM*,0.0366µM*,-68.2*
O=C1C=C2C(=CCOC2O)O1 (centres undefined),.,.,0.103µM*,0.146µM*,.
CNS(=O)(=O)c1ccc(N=Cc2c(O)n(-c3ccccc3)c(=O)[nH]c2=O)cc1,-3.5%,0.4%,4.3%,-0.9%,-9.7
COC[C@H]([C@@H](O)[C@@H](O)C(=O)NCC[C@@H](C)c1nc(/C=C/C[C@H]2OC3(C[C@H](O)[C@H]2C)OC([C@@H](C[C@@H](O)[C@@H](C)[C@@H](O)[C@@H](C)/C=C(C)/C(C)=C/C=C/C(C)=C\C#N)OC)[C@@H](OP(=O)(O)O)C3(C)C)co1)N(C)C (some centres undefined),.,.,0.0022µM*,0.0016µM*,.
O=[N+]([O-])c1[nH]cnc1Br,1.9%,-4.8%,9.9%,-15.8%,22.2
O=C(Cc1ccccc1)N1CCN(C2CCCC2)CC1,12.2%,21.5%,-2.8%,-13.1%,21.7
COc1ccc(Nc2nc(N3CCCC3)nc3ccccc23)c(OC)c1,11.2µM*,?,?,?,-99.1*
CC1(C)C(=O)[C@@H]2OC2[C@@]2(C)C1CC(O)[C@]1(C)C2CC[C@@]2(C)C(c3ccoc3)OC(=O)C3OC312 (some centres undefined),.,.,-26.3%,?,.
CCCNc1oc(-c2cccc3ccccc23)nc1C#N,-16.3%,-4.6%,-23.3%,-26.7%,-14.6
O=c1c2ccccc2nc(/C=C/c2cccnc2)n1Cc1ccccc1,?,?,?,23.1µM*,?
SMILES,HT1080 IDH1KD tx,HT1080-NT tox,DT40 TDP1 CPT,DT40 TDP1 no CPT,IL1B secr inh
O=C(O)c1nn(Cc2ccc(Cl)cc2)c2ccccc12,-13.7%,-3.8%,3.0%,-20.9%,0.0
CC(C)c1ccc(NC(=O)Cn2c(=O)oc3cc(S(=O)(=O)N4CCCC4)ccc32)cc1,.,.,9.2µM*,?,.
COC[C@H]1OC(=O)c2coc3c2[C@@]1(C)C1=C(C3=O)[C@H]2CCC(=O)[C@@]2(C)C[C@H]1OC(C)=O,.,.,9.44µM*,?,.
CCOP(=O)(OCC)C(O)c1ccc(OC)c(OC)c1 (centres undefined),12.0%,19.0%,0.5%,-2.7%,8.2
Cc1ccccc1-n1c(/C=C/c2ccccn2)nc2ccccc2c1=O,-5.2%,-26.5%,18.4µM*,23.1µM*,-52.8*
CN1CCN(c2nc3ccccn3c(=O)c2C=C2C(=O)N(C)C(=O)N(C)C2=O)CC1,7.7%,6.8%,0.7%,-3.1%,26.8
O=C(CNC(=O)OCc1ccccc1)Nc1ccc(Br)cc1C(=O)c1ccccc1Cl,?,-28.7%,?,?,-6.6
CC(=O)c1cc(C(C)=O)c(C)[n+](C)c1C,10.4%,4.9%,-0.7%,-9.8%,.
CCOC(=O)C1(CCc2ccccc2)CCN(Cc2ccc3c(c2)OCCO3)CC1,16.4µM*,23.1µM*,?,25.9µM*,8.2
COP(=S)(OC)Oc1cc(Cl)c(Cl)cc1Cl,.,.,-4.9%,-2.6%,.
CCOC(=O)[C@]12Cc3cc(Cl)ccc3[C@H]1N(C)C(=O)c1ccccc12,1.5%,3.3%,?,?,-62.4*
CCCCC(CC)CNCC(O)c1ccccc1 (centres undefined),6.4%,-0.7%,-1.9%,-20.6%,14.2
CN1c2ccc([N+](=O)[O-])cc2CC2(C(=O)NC(=O)N(c3ccccc3)C2=O)C1c1ccccc1 (centres undefined),-10.3%,-8.2%,13µM*,18.4µM*,19.2
CN1C2CCC1CC(OC(c1ccc(F)cc1)c1ccc(F)cc1)C2 (centres undefined),.,.,6.51µM*,7.31µM*,.
Cn1c(SCC(=O)Nc2ccccc2F)nc2c([nH]c3ccccc32)c1=O,.,.,14.6µM*,18.4µM*,.
C[C@@H]1CNC(=O)c2c(C(=O)Nc3ccc(CNC(=O)OC(C)(C)C)cc3)ncn21,-9.9%,-12.1%,23.1µM*,9.2µM*,-12.3
CCOC(=O)c1ccc(NC(c2ccc(N(C)C)cc2)P(=O)(OC(C)C)OC(C)C)cc1 (centres undefined),-29.8%,-22.1%,?,29.1µM*,8.5
Cc1ccsc1C(=O)C1CCCN(Cc2cccn2-c2ccccn2)C1 (centres undefined),?,?,20.6µM*,?,-24.6
COc1ccccc1CN1CCN(C(=O)COc2cccc(C)c2)CC1,-1.7%,0.2%,?,20.6µM*!,-5.7
O=C(CN1CCOCC1)c1ccc2ccccc2c1,.,.,-0.7%,-10.6%,.
COC[C@H]1OC(=O)c2coc3c2[C@@]1(C)C1=C(C3=O)C2CCC(=O)[C@@]2(C)C[C@H]1OC(C)=O (some centres undefined),?,?,1µM*,0.631µM*,.
CN1CCN(C(=O)COc2ccc(S(=O)(=O)Nc3ccc(Cl)cc3)cc2)CC1,-9.8%,-11.2%,-23.2%,1.8%,11.4
